Records with an inconclusive call do not appear. Calls of active or inactive are those of the source. Unless noted, calls come from the whole dose curve; as a rule, active = well fitted curve in the direction sought with a large enough effect in the repeat runs; inconclusive = weak or mixed curves; inactive = no such curve, though single readings can be large; an effect the other way counts as inactive or inconclusive.
Columns and labels:
[1] = qHTS assay to identify small molecule antagonists of the estrogen related receptor (ERR) signaling pathway - cell viability counter screen (AID 1224818); note: series mostly up to about 46 µM
Outline: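 ERR cells, 2,000 per well, compound added after 6 h and incubated 17.5 h at 37 C. Viability read by CellTiter-Fluor fluorescence after a further 30 min at 37 C.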

[2] = qHTS assay to identify small molecule antagonists of the estrogen related receptor (ERR) signaling pathway (AID 1224819;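 note: luminescence from an ERR-driven luciferase reporter measured with One-Glo reagent; series mostly up to about 46 µM; nearly all actives have a fitted effect of over 50% in size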)
Outline: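 ERR reporter cell line (NTP) plated at 2,000 cells/well, settled 6 h at 37C/5% CO2, then exposed to LOPAC compounds for 18 h at 37C. One-Glo luciferase luminescence read after 30 min at room temperature.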

[3] = qHTS assay to identify small molecule agonists of the estrogen related receptor (ERR) signaling pathway (AID 1224820)
Outline: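 Quantitative HTS of the LOPAC library used NTP ERR reporter cells treated 18 h at 37 C. Signal is luminescence after One-Glo addition and a 30 min room-temperature incubation.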

[4] = system: estrogen-related receptor alpha (ERRalpha) with PGC-1alpha coactivator, human; experiment: qHTS assay to identify small molecule antagonists of the estrogen related receptor signaling pathway with the pleiotropic PPARgamma coactivator (PGC) (AID 1224821; calls by dose curve;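 note: series mostly up to about 46 µM; lower luminescence signal means antagonism of PGC/ERR signalling; nearly all actives have a fitted effect of over 50% in size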)
Outline: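 Quantitative HTS for antagonism: PGC/ERR cells received compounds after 6 h attachment and were incubated 18 h at 37 C, with luminescence (One-Glo) as the endpoint.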

[5] = qHTS assay to identify small molecule antagonists of the estrogen related receptor signaling pathway with the pleiotropic PPARgamma coactivator (PGC) cell viability counter screen (AID 1224822; note: series mostly up to about 46 µM)
Outline: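 PGC/ERR cells rested 6 h, then compound-treated 17.5 h at 37 C. CellTiter-Fluor added for 30 min at 37 C, viability measured by fluorescence intensity.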

[6] = qHTS assay to identify small molecule agonists of the estrogen related receptor signaling pathway with the pleiotropic PPARgamma coactivator (PGC) (AID 1224823)
Outline: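 Cell-based luciferase assay in the NTP-supplied PGC/ERR line, 2,000 cells/well; 18 h compound exposure at 37 C, luminescence after One-Glo.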

Measured: Potency

CCCN(CCC)C1Cc2cc(OC)c(OC)cc2C1
inactive: [1] | [2] | [3] | [4] | [5] | [6]

CN(C(=O)Cc1ccc(Cl)c(Cl)c1)C(CN1CCCC1)c1cccc(OCC(=O)O)c1 (configuration not stated)
inactive: [1] | [2] | [3] | [4] | [5] | [6]
